Experimental data taken from PubChem BioAssay (NCATS).
Records with an inconclusive call do not appear. Calls of active or inactive are those of the source. Calls follow the shape of the dose curve; as a rule, active = well fitted curve in the direction sought with a large enough effect; inconclusive = small, poorly fitted or top-dose-only effect, or another doubt; inactive = no such curve, though single readings can be large; an effect the other way counts as inactive or inconclusive.

Key:
[1] = molecular target: Cellular tumor antigen p53 (Homo sapiens) (UniProt P04637); experiment: Primary qHTS for small molecule compounds that upregulate eGFP-tagged delta133p53alpha (in N-terminal) cells. (AID 2060322); conditions: NCI-H358 eGFP-delta133p53alpha fluorescence, 24 h; activation: hits give high values; also: nearly all actives have a fitted effect of over 75% in size; also: potency is read from the fitted curve at half-maximal effect;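 as to activation: cells pre-induced with doxycycline then dosed without doxycycline; 0% = DMSO vehicle and 100% = reference activator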
Cellular tumor antigen p53 (Homo sapiens), sequence (P04637 whole entry, looked up): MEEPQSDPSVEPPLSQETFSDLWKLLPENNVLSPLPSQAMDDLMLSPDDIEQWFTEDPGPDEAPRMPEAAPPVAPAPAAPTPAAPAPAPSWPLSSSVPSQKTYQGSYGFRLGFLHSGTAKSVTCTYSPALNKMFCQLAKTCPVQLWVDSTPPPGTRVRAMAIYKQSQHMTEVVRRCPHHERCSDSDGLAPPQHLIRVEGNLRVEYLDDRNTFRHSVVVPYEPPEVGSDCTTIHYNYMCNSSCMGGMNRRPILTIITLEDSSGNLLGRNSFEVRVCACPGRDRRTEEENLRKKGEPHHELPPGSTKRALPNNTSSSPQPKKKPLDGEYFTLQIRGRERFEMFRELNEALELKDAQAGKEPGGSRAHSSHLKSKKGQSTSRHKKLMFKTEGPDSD
Summary of the method: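 NCI-H358 cells pre-induced 24 h with 10 ng/ml doxycycline for eGFP-delta133p53alpha, plated dox-free and exposed 24 h at 37C to titrated compounds. Fixed, Hoechst-stained; gated GFP peak intensity by laser scanning cytometry, normalized to DMSO (0%) and 57.5 uM 5-azacytidine (100%).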

[2] = molecular target: Aldehyde dehydrogenase, mitochondrial (Homo sapiens) (UniProt P05091); experiment: qHTS for Inhibitors of the Aldehyde Dehydrogenase Family (ALDH2) Primary screen (AID 2061308); conditions: ALDH2 enzyme inhibition qHTS, 1536-well; series mostly up to 56 µM;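 also: plate controls were vehicle for no effect and reference inhibitor for full effect; nearly all actives have a fitted effect of over 55% in size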
[3] = molecular target: Retinaldehyde dehydrogenase 3 (Homo sapiens) (UniProt P47895); experiment: qHTS for Inhibitors of the Aldehyde Dehydrogenase Family (ALDH1A3) Validation screen (AID 2061312); conditions: ALDH1A3 enzyme inhibition qHTS validation, fluorescence; series mostly up to 84.7 µM; also: % is scaled to controls: 0 for no effect and ±100 for the full control effect; nearly all actives have a fitted effect of over 45% in size
[4] = molecular target: Retinaldehyde dehydrogenase 3 (Homo sapiens) (UniProt P47895); experiment: qHTS for Inhibitors of the Aldehyde Dehydrogenase Family (ALDH1A3) Primary screen (AID 2061315); conditions: ALDH inhibition qHTS; series mostly up to 56 µM;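 also: plate controls were DMSO vehicle for no effect and reference inhibitor for full effect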

CC1(C)CC(NC(=O)C(=O)Nc2ccc(Br)cc2)CC(C)(C)N1
inactive: Potency [2] | Potency [3] | Potency [4]
active: Potency [1] 13.5 µM

O=C(N[C@@H]1CC[C@@H](c2cccc(F)c2F)CN(CC(F)(F)F)C1=O)N1CCC(n2c(=O)[nH]c3ncccc32)CC1
inactive: activation [1] -0.477% | Potency [2] | Potency [3] | Potency [4]

O=C(Nc1cc(-c2ccccc2)nn1-c1ccccc1F)c1ccc([N+](=O)[O-])cc1
inactive: activation [1] -5.73% | Potency [2] | Potency [3] | Potency [4]

Cc1nc(C#Cc2ccnc(Cl)c2)c(C)n1-c1ccc(F)cc1
inactive: activation [1] -12.9% | Potency [2] | Potency [3] | Potency [4]

CN(C)C(=O)NC1CCC(CCN2CCN(c3cccc(Cl)c3Cl)CC2)CC1 (stereo not given)
inactive: activation [1] -1.91% | activity change, negative = inhibition [2] 8.14% [at 11.2 µM] | activity change, negative = inhibition [3] 7.05% [at 20.1 µM] | activity change, negative = inhibition [4] -11.6% [at 11.2 µM]

CN(C)CCn1cc(-c2ccc(F)cc2)c(-n2cccc2)n1
inactive: activation [1] -10.5% | Potency [2] | Potency [3] | Potency [4]

O=C1CSc2ccccc2N1Cc1cccc(C(F)(F)F)c1
inactive: activation [1] 3.34% | Potency [2] | Potency [3] | Potency [4]

COc1ccc(C(=O)Nc2c(Cl)cncc2Cl)cc1OC1CCCC1
inactive: activation [1] 0% | Potency [2] | Potency [3] | Potency [4]

CON(C)C(=O)[C@H](O)[C@H](Cc1ccccc1)NC(=O)c1cc2cc(Cl)ccc2[nH]1
inactive: activation [1] -8.59% | Potency [2] | Potency [3] | Potency [4]

C=C1CCN([C@H](C)[C@](O)(Cn2cncn2)c2ccc(F)cc2F)CC1
inactive: activation [1] -19.1% | Potency [2] | Potency [3] | Potency [4]
